# Bioassay records deposited in PubChem BioAssay by National Center for Advancing Translational Sciences (NCATS).
# The full list was thinned out, with hits kept by preference.
# Glioma ERSR ind: ER stress response induction in glioma | U87-MG GRP78 promoter luciferase reporter, 16 h | Potency, µM, without a hit: at the top dose activation, most hits filed as activators | hit rate 0.02% among 420,000 | AID 602332; further: potency means the concentration at half of the fitted maximal effect; series mostly up to about 76 µM; % of control where 0% means no effect; nearly all actives have a fitted effect of over 35% in size
#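 Stably transfected U87-MG glioma cells carrying a GRP78-based luciferase sensor; 16 h compound incubation. Luminescence end-point read 10 min after Bright-Glo addition at room temperature.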
# ClpP mod: qHTS Assay for Activators of ClpP. ATP-dependent Clp protease proteolytic subunit (Bacillus subtilis (strain 168)), P80244. hit rate 1.9% among 340,000. AID 651965, 2013. purified B. subtilis ClpP, FRET peptide cleavage, 20 min. Potency, µM (doses to about 57.5 µM), for the others: top-dose activity change, negative = active; active means well fitted falling curve with a large enough effect; inconclusive means small, poorly fitted or top-dose-only effect; inactive means no such curve, though single readings can be large or run the other way; further: potency means the concentration at half of the fitted maximal effect; the source files actives as falling curves though it sought activators and does not explain the sign; nearly all actives have a fitted effect of over 65% in size
#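 Buffer: 100 mM Tris/HCl pH8, 100 mM KCl, 0.05% low protease BSA, 2.5% glycerol, 0.01% Tween-20. ClpP 10 microg/mL final; 20 min RT; delta FRET normalized to ADEP and DMSO controls.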
# N370S GC: inhibits or activates N370S mutant glucocerebrosidase | hit rate 0.092% among 330,000 | N370S GC spleen homogenate, 4MU-glucoside fluorescence | Potency, µM (top dose mostly 59.4 µM), inactives show top-dose activity change, negative = inhibition, usual class: inhibitors | P04062 | AID 2101;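 further: potency means the concentration at half of the fitted maximal effect; 0% = full enzyme activity and -100% = no enzyme basal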
# CBFb-RUNX1 inh: blocks binding between human CBF-beta and RUNX1; 230,000 tested, under 10 active; Potency, µM (series often up to 59.8 µM), without a hit: at the top dose activity, negative = inhibition, usual class: inhibitors; Q01196+Q13951; AID 1477; AlphaScreen CBFb-His/RUNX1-biotin binding, biochemical; further: % of control where 0% means no effect
# Target sequence (Q01196 whole entry, looked up): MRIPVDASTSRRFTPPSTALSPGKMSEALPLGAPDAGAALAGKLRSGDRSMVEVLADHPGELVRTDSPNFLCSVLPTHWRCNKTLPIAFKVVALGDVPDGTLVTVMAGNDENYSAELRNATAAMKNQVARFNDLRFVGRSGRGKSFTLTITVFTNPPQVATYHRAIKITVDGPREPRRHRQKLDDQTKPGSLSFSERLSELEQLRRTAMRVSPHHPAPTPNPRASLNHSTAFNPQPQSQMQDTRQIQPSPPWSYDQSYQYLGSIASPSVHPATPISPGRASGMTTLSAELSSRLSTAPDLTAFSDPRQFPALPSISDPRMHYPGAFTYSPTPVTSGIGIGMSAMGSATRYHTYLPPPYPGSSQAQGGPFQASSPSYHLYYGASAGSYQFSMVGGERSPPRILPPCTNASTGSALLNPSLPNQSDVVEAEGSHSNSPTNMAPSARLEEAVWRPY
# Target sequence (Q13951 whole entry, looked up): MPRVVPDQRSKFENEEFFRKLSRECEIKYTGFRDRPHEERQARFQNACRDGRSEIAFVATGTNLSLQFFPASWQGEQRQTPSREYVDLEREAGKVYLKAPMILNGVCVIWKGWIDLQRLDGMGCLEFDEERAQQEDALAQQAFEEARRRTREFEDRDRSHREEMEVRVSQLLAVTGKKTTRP
#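 Proteins preincubated together for 20 min at RT before compound addition; 15 min later, nickel and streptavidin beads were added and left 90 min prior to AlphaScreen measurement.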
# Integrin act MD: activators of alpha7 integrin expression for muscular dystrophy | alpha7betagal myoblasts, beta-gal FDG fluorescence, 48 h | Potency, µM (doses to about 38.3 µM), without a hit: top-dose activation, actives largely listed as activators | hit rate 0.064% among 350,000;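 further: potency means the concentration at half of the fitted maximal effect; 100% = response of the positive control SU9516; nearly all actives have a fitted effect of over 60% in size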
#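 alpha7betagal+/- myoblasts (passage 13, 250/well) treated 48 h at 37C with compounds at 1:260 dilution of DMSO stock. Lysed, then beta-galactosidase activity read as FDG fluorescence (ex 480/em 540) after 30 min, with pre-read for autofluorescence.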
# Anesthetic bind: binds horse apoferritin like a general anesthetic; apoferritin/1-aminoanthracene competitive binding, fluorescence; Potency, µM (titrated, usually from 77.5 µM), for inactives: at the top dose activity change, negative = displacement, most hits filed as inhibitors; hit rate 0.074% among 350,000; AID 485281; further: potency means the concentration at half of the fitted maximal effect; on the % scale 0 is the no-effect control and ±100 the full control effect; nearly all actives have a fitted effect of over 20% in size
#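 Apoferritin-based anesthetic binding model; compound displacement of fluorescent 1-AMA measured as endpoint fluorescence after 10 minutes at room temperature, scaled to free-ligand and complex controls.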
# * = called active by the depositor; u = inconclusive; x = no result given; [ ] = another dose, or the depositor's remark. Unless noted, the call rests on the fitted dose curve; in most records, active means well fitted curve in the direction sought with a large enough effect; inconclusive means small, poorly fitted or top-dose-only effect, or another doubt; inactive means no such curve, though single readings can be large; an effect the other way counts as inactive or inconclusive.
SMILES,Glioma ERSR ind,ClpP mod,N370S GC,CBFb-RUNX1 inh,Integrin act MD,Anesthetic bind
Cc1cc(C)n2nc(C(=O)NCc3ccccc3)nc2n1,-6%,2%,-10%,7%,23%,-4%
Cc1ccc(-n2nc(CO)c(C(=O)NCc3cccs3)n2)cc1,-1%,u,x,x,x,-6%
CCOC(=O)c1c(-c2ccccc2Cl)cn2ccccc12,0%,25µM*,14%,27%,21%,55%
CCOc1cc(S(=O)(=O)N2CCN(S(=O)(=O)CC)CC2)c(OCC)cc1-n1cnnn1,-6%,4%,9%,x,29%,-2%
CC(NCc1ccccc1)C1COc2ccccc2O1 (stereo not drawn),-5%,1%,-2%,-3%,-2%,-19%
COc1ccc(NC(=O)N(Cc2cc3cc(C)ccc3[nH]c2=O)CC2CCCO2)cc1 (stereo not drawn),-5%,-18%,-8%,3%,28%,-20%
CCOc1ccc(OCCC(=O)NNC(=O)c2ccncc2)cc1,-3%,7.9µM*,x,x,-2%,x
Cc1c(S(=O)(=O)N(C)C2CCCCC2)c(=O)n(C)c(=O)n1C,-3%,13µM*,-13%,x,-1%,x
COc1ccc(CCNC(=O)c2cnn(-c3nccc(-c4cccs4)n3)c2C)cc1OC,11%,x,x,x,x,x
c1ccc(CSc2nnc(-c3ccncc3)o2)cc1,3%,-10%,-16%,5%,30%,-7%
COc1ccccc1NC(=O)c1ccc2c(c1)OCO2,0%,x,-1%,x,26%,-6%
COC(=O)c1ccc2ccn(CC(=O)NC3CCCCC3)c2c1,-5%,8.9µM*,10%,1%,3%,0%
Cc1cc(S(=O)(=O)NCc2nc(N3CCCC3)c3cc(Cl)ccc3n2)c(C)s1,-5%,x,x,x,x,x
CCN1CCc2c(sc(N)c2C#N)C1,-6%,28µM*,12%,-3%,19%,-6%
c1coc(-c2ccccc2CN2CCOc3ccc(CN4CCOCC4)cc3C2)c1,-2%,x,x,x,x,x
COc1ccc(CCNC(=O)C2CCC(=O)N(CC3CCCCC3)C2)cc1 (stereo not drawn),2%,32µM*,0%,x,29%,-20%
CC(C)CCSc1nc(N)c(C#N)cc1C#N,1%,32µM*,1%,19%,3%[7.66 µM],3%
COc1cc2cc(C#N)c(SCC(=O)N3CCOCC3)nc2cc1OC,2%,-27%,26%,-7%,-6%,-10%
CCNC(=S)N(CCN(C)C)Cc1cc2cc(OCC)ccc2[nH]c1=O,-6%,1%,5%,-4%,17%,-1%
Cc1cc(C)nc(SCc2cc(=O)c(OC(=O)c3ccc(S(=O)(=O)N(C)C)cc3)co2)n1,-4%,2.8µM*,2%,-4%,-6%,-9%
CC1(COS(N)(=O)=O)CCCCC1,-2%,1%,-20%,x,-14%,5.6µM*
CCc1noc(C)c1C(=O)N1CCOc2ccc(CN3CCCC(C(=O)c4cccnc4)C3)cc2C1 (stereo not drawn),-5%,x,x,x,x,x
N#CC1=C(N)N(c2ccccc2)C(c2ccco2)C1(C#N)C#N (stereo not drawn),-4%,14µM*,15%,-1%,-7%,0%
Cc1ccc(S(=O)(=O)c2c(N)n(CCCN(C)C)c3nc4ccccc4nc23)cc1,-5%,4%,17%,18%,-21%,148%
CCN(CC)CC(=O)c1c(C)n(C)c2ccc(OC)cc12,-5%,-10%,x,x,x,x
SMILES,Glioma ERSR ind,ClpP mod,N370S GC,CBFb-RUNX1 inh,Integrin act MD,Anesthetic bind
CCCCN(C)CCCNC(=O)c1cc(-c2ccc(Br)s2)nc2ccccc12,-1%,4%,x,x,x,-8%
COCc1cc(C)nc(N2CCN(c3ccccc3)CC2)c1C#N,1%,-10%,3%,9%,-23%[7.66 µM],3%
CCN(CC)CCNC(=O)c1ccccc1N,-1%,10µM*,8%,9%,18%,1%
COc1cc(-c2nc3c(c(C)nn3-c3ccccc3)c3cc(OC)c(OC)cc23)ccc1O,-4%,7.9µM*,19%,1%,-1%,-1%
Cc1cc(C)c2c(n1)sc1c(O)cc(=O)[nH]c12,-2%,32µM*,-4%,-7%,14%,-2%
Cc1nnc(N2C(=O)c3cccc4cccc(c34)C2=O)s1,-2%,28µM*,1%,0%,25%,-9%
Cc1nc(CNC(=O)CC2C(=O)NCCN2Cc2ccc(F)cc2)cs1 (stereo not drawn),1%,0%,0%,x,-34%,-15%
Fc1ccc(C2=NN(c3ccccc3)C(c3ccco3)C2)cc1 (stereo not drawn),-1%,5%,u,u,-2%,319%
CC1CCCN(Cc2c(O)ccc3c4c(c(=O)oc23)CCCC4)C1 (stereo not drawn),-5%,3%,u,0%,-16%,376%
CCc1ccc(S(=O)(=O)c2cn(Cc3ccccc3)c3cc(N4CCCC4)c(F)cc3c2=O)cc1,-4%,2.8µM*,x,x,x,-12%
Cc1cc(C)nc(S[C@H]2C[C@@H](C(=O)N3CCN(c4ccccc4F)CC3)N(Cc3ccccc3F)C2)n1,1%,x,x,x,x,x
COC(=O)c1ccc(C(=O)OC)c(NC(=O)COC(=O)C2CCC(C(C)(C)C)CC2)c1 (stereo not drawn),-4%,28µM*,17%,4%,23%,u
Cc1ccc(C)c(CN2C[C@H](Sc3ccccn3)C[C@H]2C(=O)Nc2ccc3sc(C)nc3c2)c1,-3%,x,x,x,x,x
C[C@@H]1CN(Cc2ccc3c(c2)CN(C(=O)CN2CCOc4ccccc4C2)CCO3)C[C@H](C)O1,-2%,x,x,x,x,x
COC(=O)Cn1c(=NC(=O)c2nc3ccccc3s2)sc2cc(S(N)(=O)=O)ccc21,3%,22µM*,1%,2%,-16%,7%
COc1nc(-c2ccccc2)ccc1-c1noc(-c2ccc(F)cc2)n1,x,x,6%[2.35 µM],0%,x,-3%
Cc1ccc(Nc2ncnc3nc[nH]c23)cc1,-1%,1%,x,x,x,x
CC(C)(C)Cc1nnc(NC(=O)Cc2ccc([N+](=O)[O-])cc2)s1,1%,0%,2%,3%,-8%,-2%
CC(C)CC1NC(=O)N(CC(=O)NC2CCCc3ccccc32)C1=O (stereo not drawn),-4%,28µM*,4%,2%,u,u
CCOC(=O)c1c(NC(=O)c2cc3nc(-c4ccc(OC)cc4)cc(C(F)(F)F)n3n2)sc2c1CCC(C)C2 (stereo not drawn),-2%,32µM*,x,x,x,-12%
CN1CCN(CCCNC(=O)c2ccc3c(=O)n(CCc4ccccc4)c(=O)[nH]c3c2)CC1,6%,x,u,x,-74%,5%
COc1ccccc1NS(=O)(=O)c1cc(NC(=O)c2ccncc2)ccc1N1CCOCC1,-3%,25µM*,27%,-1%,-4%,6%
CCCCS(=O)(=O)N1CCCC(C(=O)NCCc2ccccc2)C1 (stereo not drawn),-4%,-1%,-2%,x,7.1µM*,-9%
